# Assay results as given in PubChem BioAssay AID686979 (National Center for Advancing Translational Sciences (NCATS), 2013).
# The campaign covered roughly 420,000 compounds. About 50,000 (12%) were called active. Where a call stands in place of a potency, no number is given. Not shown: some 26% with an inconclusive outcome. Calls follow the shape of the dose curve; as a rule, active = well fitted inhibition curve with a large enough effect; inconclusive = small, poorly fitted or top-dose-only effect; inactive = flat fitted curve, though single readings scatter. Only a selection was taken, and actives are over-represented in it overall.
# Assay: qHTS for Inhibitors of human tyrosyl-DNA phosphodiesterase 1 (TDP1): qHTS in cells in presence of CPT; also: nearly all actives have a fitted effect of over 55% in size
# Details: chicken DT40 Tdp1-/-;hTDP1 cells + 20 nM CPT, ATP luminescence, 48 h; series mostly up to 46.2 µM
# Procedure, shortened: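 Chicken DT40 Tdp1-/- cells complemented with human TDP1, 400 cells/well, exposed to compounds plus 20 nM camptothecin for at least 48 h at 37 C; viability read as ATP content by CellTiter-Glo luminescence.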
# Potency is read from the fitted curve at half-maximal effect.
Compound,Potency,"activity change, negative = growth inhibition"
O=C(CCSCc1cccc(F)c1)NCc1ccccc1,inactive,
COC(=O)C1=C(NC(=O)C(C)(C)C)CCS1,inactive,
O=C(NCc1nnc(SCC(=O)N2CCC(Cc3ccccc3)CC2)o1)c1ccco1,inactive,
Cc1cc(C)c(C#N)c(SCC(=O)NN2CC(=O)N(c3ccccc3F)CC2=O)n1,inactive,
COc1ccc(S(=O)(=O)N2CCCC2CNC(=O)C(=O)NC2CC2)cc1 (stereo unspecified),inactive,
COc1ccc(OC)c(NC(=O)CSc2nc(-c3ccccc3)cc(=O)[nH]2)c1,inactive,
CCCn1nnnc1NCc1ccc(CC)cc1,inactive,
CCOC(=O)CNC(=O)/C(=C\c1ccc(F)cc1)NC(=O)c1ccccc1,inactive,
NC(=O)c1c(NC(=O)c2ccccc2)sc2c1CCCC2,inactive,
Cn1nccc1NC(=O)Nc1ccc(OC(F)(F)F)cc1,inactive,
O=C(COC(=O)c1ccc(F)cc1)Nc1nc2ccc([N+](=O)[O-])cc2s1,inactive,
O=C(CCNC(=O)Cn1ccc2ccccc2c1=O)NCCC1=CCCCC1,inactive,
C[C@@H]1CN([C@H](C)CO)C(=O)c2cc(NC(=O)NC3CCCCC3)ccc2O[C@H]1CN(C)S(C)(=O)=O,inactive,
Cc1cc(C)cc(NC(=O)C(c2ccccc2)N2CCN(CC(=O)N3CCCC3)CC2)c1 (stereo unspecified),inactive,
CC(=O)Nc1ccc(C(=O)Nc2cc(S(=O)(=O)N3CCOCC3)ccc2N2CCOCC2)cc1,inactive,
CSc1ccccc1NC(=O)C(C)N1C(=O)c2ccccc2S1(=O)=O (stereo unspecified),inactive,
Cc1cccc(C)c1NC(=O)NC1=CCCN1C,inactive,
CC(=O)Nc1cnc(-c2ccc(O)cc2C)cn1,9.2 µM (active),
CCOc1ccccc1NC(=O)CCS(=O)(=O)c1cccc2nsnc12,inactive,
CC(=O)c1ccc(N2CCN(C(=O)C3CCN(S(=O)(=O)c4ccc5c(c4)CC(C)N5C(=O)C4CC4)CC3)CC2)cc1 (stereo unspecified),11.6 µM (active),
O=S1(=O)CC(N2CCN(CCO)CC2)CN1Cc1cn(Cc2cccc(Cl)c2)nn1 (stereo unspecified),inactive,
O=C(c1ccc(S(=O)(=O)N2CCOCC2)cc1)N1CCN(c2ccccc2)CC1,inactive,
NC(=O)C1CCN(C(=O)c2cn(-c3ccccc3)nc2-c2cccnc2)CC1,inactive,
O=S(O)CNc1ccc(S(=O)(=O)c2ccc(NCS(=O)O)cc2)cc1,inactive,
CCOc1cc(CNCc2ccccn2)ccc1OCC(=O)NC(C)(C)C,inactive,
CCOc1ccc(NC(=O)c2cc(S(=O)(=O)N3CCCC3)c[nH]2)cc1,inactive,

Compound,Potency,"activity change, negative = growth inhibition"
O=C(NNC(=O)c1cnccc1C(F)(F)F)c1ccc(Cl)cc1,inactive,
COc1ccccc1C(=O)N(C1=NC(C)CS1)c1ccc(Cl)cc1 (stereo unspecified),inactive,
CC1CCN(C(NC(=O)c2ccco2)C(=O)c2ccccc2)CC1 (stereo unspecified),inactive,
c1ccc(-c2cc(-c3ccccc3)[nH]n2)cc1,inactive,
O=C(CN1CCCCCC1)NCCN1C(=O)S/C(=C\c2ccccc2Cl)C1=O,inactive,
N#CCCN(C(=O)COC(=O)c1ccc(S(=O)(=O)N2CCCCCC2)cc1)c1ccccc1,inactive,
CCN(CC(=O)Nc1ccc(OC)cc1)C(=O)c1ccc(=O)n(Cc2ccccc2)n1,inactive,
CCc1ccc(-n2c(=S)sc3c(=O)n(-c4ccccc4OC)c(=S)[nH]c32)cc1,inactive,
CCOc1c(CNCc2ccc(C(=O)O)cc2)cccc1OC,inactive,
COc1ccc(N(Cc2cc3cc(OC)ccc3[nH]c2=O)S(C)(=O)=O)cc1,inactive,
CC(=O)OCc1cc2cc(C)ccc2[nH]c1=O,inactive,
COc1ccc(CC(N)C(=O)NC2C(O)[C@H](n3cnc4c(N(C)C)ncnc43)O[C@@H]2CO)cc1 (stereo partly specified),17.6 µM (active),
CCCCCn1c(CCNC(=O)c2ccc(F)cc2)nc2ccccc21,23.1 µM (active),
COc1ccccc1-n1nnnc1S(=O)(=O)Cc1ccc(Cl)cc1,5.8 µM (active),
COC(=O)c1ccc2nc(-c3ccc(C)cc3)c(Cc3ccc(OC)cc3C)n2c1,23.1 µM (active),
O=S(=O)(NC1CCCCC1N1CCC(O)CC1)c1ccc(Cl)cc1 (stereo unspecified),inactive,
CNS(=O)(=O)c1ccc(N2CCCC2=O)c([N+](=O)[O-])c1,inactive,
Nc1ccc(C(=O)NCc2ccccc2)cc1,inactive,
COc1ccc(Cn2nnc3c(=O)[nH]c(C4CCN(C(=O)c5ccccc5Cl)CC4)nc32)cc1,inactive,
Cc1ccc(S(=O)(=O)N2C[C@H]3C(=O)C[C@@H](c4cccc5ccccc45)N(S(=O)(=O)c4ccc(C)cc4)[C@H]3C[C@H]2c2ccc(Cl)cc2)cc1,inactive,
O=C(NNc1c2ccccc2nc2ccccc12)c1cc2ccccc2cc1O,23.1 µM (active),
COc1ccc(C(CNCC(=O)Nc2ccccc2F)N(C)C)cc1 (stereo unspecified),inactive,
CCCNC(=O)CCn1cc(-c2ccc(OC)cc2)nc1CCN,inactive,
OC(COc1ccc(F)cc1Cl)CN1CCc2ccccc2C1 (stereo unspecified),20.6 µM (active),
O=C(O)C1=CCCN(CCON=C(c2ccccc2)c2ccccc2)C1,inactive,
CN(C)c1ccc(-c2nc(NCCN3CCOCC3)c3ccccc3n2)cc1,5.8 µM (active),

Compound,Potency,"activity change, negative = growth inhibition"
NC1=NC(c2ccc([N+](=O)[O-])cc2)N(c2ccc(F)cc2)C(N)=N1 (stereo unspecified),inactive,
COc1cccc2c1CCC(NC(C)=O)C2=O (stereo unspecified),inactive,
COc1cccc(CNC(=O)c2nnn(CC(=O)Nc3cc(Cl)ccc3C)c2N)c1,inactive,
Cc1cc(NC(=O)c2ccc(-c3ccc(Cl)cc3)o2)cc(-c2nc3ncccc3o2)c1O,inactive,
CC[n+]1c(C)n(-c2ccccc2)c2ccc(NC(C)=O)cc21,6.51 µM (active),
COc1cccc(/C=C2\SC(=S)N(CCCC(=O)N3CCOCC3)C2=O)c1,18.4 µM (active),
COc1ccc(OC)c(NC(=O)c2cccc(S(=O)(=O)N3CCN(C(C)=O)CC3)c2)c1,inactive,
COc1ccc(C23NCCN2C(=O)c2ccccc23)cc1 (stereo unspecified),inactive,
CCOC(=O)c1c(C)oc2cc(Br)c(OCC(N)=O)cc12,inactive,
CCOc1ccc(NCCC(=O)c2ccc3c(c2)OCO3)cc1,25.9 µM (active),
CC(=O)Nc1ccc(S(=O)(=O)N2CCC(C(=O)N[C@@H](Cc3ccccc3)C(=O)O)CC2)cc1,inactive,
COc1ccc(NC(=O)C2CCCN(S(=O)(=O)c3c(C)[nH]c(=O)[nH]c3=O)C2)c(OC)c1 (stereo unspecified),inactive,
Cc1c(CN2CCC(C)CC2)c(=O)n(-c2ccccc2)n1C,inactive,
COc1ccc(-c2csc(NC(=O)c3ccc(N4C(=O)CCC4=O)cc3)n2)cc1OC,inactive,
O=C(CCC1N=C2c3ccccc3N=C(SCc3ccccc3F)N2C1=O)NCCc1ccccc1 (stereo unspecified),inactive,
Cc1oc(-c2ccccc2F)nc1CS(=O)CC(=O)NCCN1CCCCC1C (stereo unspecified),inactive,
COc1ccc(Nc2nc(N)nc(CSC(=S)N3CCC(C)CC3)n2)cc1,inactive,
COc1ccccc1-c1cc(C(F)(F)F)nc(S(=O)(=O)CCCC(=O)Nc2ccc(F)cc2F)n1,5.17 µM (active),
CO[C@H]1[C@H](NC(=O)C(C)C)c2ccccc2C12CCN(Cc1cnc(N(C)C)s1)CC2,,1.26% [at 9.04 µM] (inactive)
CSc1ccc(C(=O)C2CCCN(C(=O)c3ccc(C)nc3)C2)cc1 (stereo unspecified),20.6 µM (active),
O=C(CC1CCCCC1)NCc1ccc(F)cc1,inactive,
O=C1C(Cc2ccc(O)cc2)NC(=S)N1Cc1ccccc1 (stereo unspecified),inactive,
COC(=O)[C@H](C)NC(=O)Nc1ccc(OC(F)(F)F)cc1,inactive,
FC(F)(F)C1CCCN(c2nsc3ccccc23)C1 (stereo unspecified),2.31 µM (active),
O=C1C=C(c2ccccc2)CCC1,inactive,
COc1ccc(CN2C(=O)C(CC(=O)NCCN3CCOCC3)CC(C(=O)N(C(C)C)C(C)C)=C2C)cc1 (stereo unspecified),inactive,

Compound,Potency,"activity change, negative = growth inhibition"
Cc1onc(-c2ccccc2Cl)c1C(=O)OCc1nnc(-c2ccccc2)o1,18.4 µM (active),
COc1ccccc1C(=O)NC(=S)Nc1ccc(N2CCOCC2)cc1,inactive,
CCOc1cc(NS(=O)(=O)c2ccc(OC)cc2)c(OCC)cc1NC(C)=O,inactive,
Cc1cccc(N(CC(=O)Nc2ccc(-c3nc4ccc(C)cc4s3)cc2)S(C)(=O)=O)c1,13 µM (active),
COCOCCn1cc(CN2CCS(=O)(=O)N(Cc3ccc(-c4ccc(OC)cc4)cc3)C(CC(C)C)C2=O)nn1 (stereo unspecified),16.4 µM (active),
CCCC(=O)NC(C)C(c1cccs1)N1CCN(c2ccccc2)CC1 (stereo unspecified),inactive,
CCC(c1nnnn1Cc1ccco1)N(CCc1ccccc1)Cc1cc2ccc(OC)cc2[nH]c1=O (stereo unspecified),23.1 µM (active),
CNC(=O)c1ccc(CN(C)C(=O)c2cc(C3CC3)nc3c2cnn3C(C)C)cc1,inactive,
O=C(Nc1ccc2c(c1)OCCO2)C1CCCC1,inactive,
Cc1cc(C(=O)CCC(=O)NNC(=O)c2ccccc2O)c(C)s1,inactive,
CCN(C(=O)C1CCCN(c2nc(-c3ccc(OC)cc3)no2)C1)c1ccc(OC)cc1 (stereo unspecified),16.4 µM (active),
COc1ccc(-c2cc(C(=O)NCc3ccco3)no2)cc1OC,inactive,
O=C(Nc1cc(-c2nc3ncccc3o2)ccc1Cl)c1ccco1,inactive,
COC(=O)c1cn(CC(=O)NCc2cccs2)c2ccccc12,inactive,
Cc1ccc(CNC(=O)CSc2c(C)cnc3c2c(=O)n(C)c(=O)n3C)cc1,inactive,
COc1ccc(CCn2c3c(c(=O)[nH]c2=S)CN(C(C)C)CN3)cc1OC,inactive,
O=C1[C@H]2[C@@H](c3ccc(C(F)(F)F)cc3)N[C@]3(CCCN(Cc4ccc(Cl)cc4)C3=O)[C@H]2C(=O)N1Cc1ccccc1,16.4 µM (active),
CCOc1ccc(N/C(N)=N/c2nc(C)c(C)c(=O)[nH]2)cc1,inactive,
CCC(C(=O)Nc1ccc(C(C)C)cc1)c1ccccc1 (stereo unspecified),inactive,
CC(=O)c1ccc(N2CCN(CC(=O)Nc3ccccc3N3CCOCC3)CC2)cc1,14.6 µM (active),
Cc1ccc(Cl)cc1NC(=O)CN1CCN(S(=O)(=O)N2CCOCC2)CC1,inactive,
CCCC(c1nnnn1C(C)(C)C)N1CCN(Cc2ccccc2)CC1 (stereo unspecified),inactive,
Cc1cc(=O)n2nc(N3CCC(C(=O)Nc4c(F)c(F)c(F)c(F)c4F)CC3)sc2n1,inactive,
